Source: PubChem (National Center for Advancing Translational Sciences (NCATS))
KCNH2 3.1 block = blocks the human KCNH2 3.1 channel isoform; AID 720553; 340,000 tested, 0.95% active; activity change, % (tested at about 1.8 µM); U2OS KCNH2 3.1, thallium flux FluxOr; stronger effect = lower value;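 active = maximum activity change below -70%; inconclusive = maximum activity change from -70% to -50%; inactive = maximum activity change above -50%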;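 note: thallium influx rate constant from kinetic fluorescence after stimulation buffer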
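Normalized rate constant (relative to positive and negative DMSO controls) derived from a 2 min kinetic fluorescence read after stimulation; U2OS cells expressing the 3.1 isoform via virus at 1.77 x 10^8 /mL.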
KCNH2 WT inh = blocks the wildtype human KCNH2 potassium channel; Q12809; U2OS, BacMam KCNH2, thallium flux FluxOr; stronger effect = lower value; activity change, % at 1.84 µM; 340,000 tested, 0.37% active; AID 720551;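 active = maximum activity change below -70%; inconclusive = maximum activity change between -70% and -50%; inactive = maximum activity change above -50%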
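U2OS cells transduced with wild-type KCNH2 virus are loaded with FluxOr dye for 45 min, and thallium flux is measured in kinetic reads before and after stimulation buffer. Rate constants are normalized to DMSO controls.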
12-LOX inh = blocks human arachidonate 12S-lipoxygenase; P18054; purified 12hLO, xylenol orange hydroperoxide absorbance; Potency, µM (highest dose often 108 µM), most hits filed as inhibitors; 580,000 tested, 1.1% active; AID 1671190
Target sequence (P18054 whole entry, looked up): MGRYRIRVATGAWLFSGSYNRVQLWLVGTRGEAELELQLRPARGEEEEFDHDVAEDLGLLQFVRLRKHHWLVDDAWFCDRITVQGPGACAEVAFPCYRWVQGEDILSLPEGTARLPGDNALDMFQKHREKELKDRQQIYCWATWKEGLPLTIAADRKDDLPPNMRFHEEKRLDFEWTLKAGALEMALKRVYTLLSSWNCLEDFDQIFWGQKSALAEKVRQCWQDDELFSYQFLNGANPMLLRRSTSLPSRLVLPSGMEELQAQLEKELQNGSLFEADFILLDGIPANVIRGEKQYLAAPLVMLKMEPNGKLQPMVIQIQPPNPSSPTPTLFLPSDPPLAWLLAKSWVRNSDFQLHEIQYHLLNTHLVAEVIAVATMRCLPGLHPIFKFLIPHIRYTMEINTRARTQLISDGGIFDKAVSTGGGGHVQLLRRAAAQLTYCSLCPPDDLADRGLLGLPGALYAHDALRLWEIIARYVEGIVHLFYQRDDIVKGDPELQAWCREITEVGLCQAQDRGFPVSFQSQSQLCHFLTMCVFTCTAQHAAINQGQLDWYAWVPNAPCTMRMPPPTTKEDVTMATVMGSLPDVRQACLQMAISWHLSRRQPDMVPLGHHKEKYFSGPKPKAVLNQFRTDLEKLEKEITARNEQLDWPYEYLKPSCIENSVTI
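Purified human 12hLO (150 nM final) in 25 mM Hepes, 0.01% Triton X-100, pH 7.0 was preincubated 15 min at room temperature with compound. Then 40 uM arachidonic acid was added, 30 min. Hydroperoxide was read by Fe-XO absorbance ratio 573/405 nm.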
A-T KAP1 phos = candidate therapy for ataxia-telangiectasia | F2112 A-T fibroblasts, KAP-1 phosphorylation AlphaLISA; neocarzinostatin DNA damage 30 min before lysis | 320,000 tested, 0.19% active | Potency, µM (highest dose often 57.5 µM), usual class: activators; note: nearly all actives have a fitted effect of over 45% in size
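ATM-like activity read as KAP-1 phosphorylation via AlphaLISA donor/acceptor antibody pairs after lysis and 6 hr at 25C. Cells were ATM-null patient fibroblasts (F2112, hTERT), dosed 60 min, then exposed to the DSB inducer NCS for 30 min.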
Of the large screens only hits and unclear results are named; the others gave an inactive call. Only some compounds are listed: those with a hit (about 1.8% of all), similar ones and a draw of the others. Unless noted, calls come from the whole dose curve; as a rule, active = well fitted curve in the direction sought with a large enough effect; inconclusive = small, poorly fitted or top-dose-only effect, or another doubt; inactive = no such curve, though single readings can be large; an effect the other way counts as inactive or inconclusive.

CC(C)CCNc1nc(-c2ccc3[nH]c(=O)[nH]c3c2)cs1	12-LOX inh 45µM (no result: KCNH2 3.1 block, KCNH2 WT inh, A-T KAP1 phos)
O=C(c1cccc(F)c1)N1CCCC(c2nc3ccccc3o2)C1 (stereo unspecified)	none (no result: KCNH2 3.1 block, KCNH2 WT inh, A-T KAP1 phos)
Cc1ccc(-c2csc(N3C(=N)SCC3=O)n2)cc1	12-LOX inh inconclusive, A-T KAP1 phos 22µM
Cc1[nH]c(=S)c(C#N)c(C)c1Cc1ccccc1	KCNH2 3.1 block inconclusive, 12-LOX inh inconclusive
Cc1nc(N=Nc2cc([N+](=O)[O-])ccc2Cl)c(COP(=O)(O)O)c(C=O)c1O	12-LOX inh 11µM (no result: KCNH2 3.1 block, KCNH2 WT inh, A-T KAP1 phos)
O=C1N=C(N2CCOCC2)SC1=Cc1ccco1	12-LOX inh inconclusive (no result: A-T KAP1 phos)
O=C(c1ccc2ncsc2c1)N1CCN(c2nc3c(F)cccc3s2)CC1	none (no result: KCNH2 3.1 block, KCNH2 WT inh, A-T KAP1 phos)
OC1(CN2CCN(c3nccs3)CC2)CNCCOC1 (stereo unspecified)	12-LOX inh 10µM (no result: KCNH2 3.1 block, KCNH2 WT inh, A-T KAP1 phos)
Cc1[nH]c2ccccc2c1CC(=O)NC1CCCc2nc(N(C)C)ncc21 (stereo unspecified)	none (no result: KCNH2 3.1 block, KCNH2 WT inh, A-T KAP1 phos)
O=C(CCCNC(=O)/C(=C/c1ccc(Br)cc1)NC(=O)c1ccccc1)OCc1ccccc1	KCNH2 3.1 block -113
O=C1C(=Cc2ccco2)CCC1=Cc1ccco1	12-LOX inh 35µM (no result: A-T KAP1 phos)
O=C(COc1ccc(-n2cnnn2)cc1)N1CCN(S(=O)(=O)c2ccc3ccccc3c2)CC1	12-LOX inh 45µM (no result: KCNH2 3.1 block, KCNH2 WT inh, A-T KAP1 phos)
O=C(NNc1ccnc2cc(Cl)ccc12)C1CCCCC1	12-LOX inh inconclusive
O=C(Nc1ccnn1C1CCN(Cc2ccc(CO)o2)CC1)c1cccc(F)c1	12-LOX inh inconclusive (no result: A-T KAP1 phos)
COc1cc(Br)c(/C=C(/C#N)C(=O)c2ccccc2)cc1OC	none (no result: KCNH2 3.1 block, KCNH2 WT inh, A-T KAP1 phos)
CC1Sc2ccc(C(=O)Nc3nc(-c4ccc(F)cc4)cs3)cc2NC1=O (stereo unspecified)	none (no result: KCNH2 3.1 block, KCNH2 WT inh, A-T KAP1 phos)
Cc1cccc(NC(=S)N(CCC#N)c2ccc(F)cc2)c1	none (no result: KCNH2 3.1 block, KCNH2 WT inh, A-T KAP1 phos)
O=C(COc1ccccc1)Nc1ccccc1C(=O)c1ccccc1	none (no result: KCNH2 3.1 block, KCNH2 WT inh, A-T KAP1 phos)
COc1ccc(C(=O)N2CCC3(CC2)NC(=O)N(c2cccc(Cl)c2)N3)cc1	12-LOX inh 1.8µM (no result: KCNH2 3.1 block, KCNH2 WT inh, A-T KAP1 phos)
NC(=S)NNc1ccnc2cc(Cl)ccc12	12-LOX inh 5.6µM
COc1cccc(CN(C)C(=O)c2cccc(S(=O)(=O)N3CCN(c4ccccc4)CC3)c2)c1OC	none (no result: A-T KAP1 phos)
CN1CCN(S(=O)(=O)c2cccc(C(=O)N(C)C(c3ccccc3)c3ccccc3)c2)CC1	KCNH2 3.1 block -75
O=C(NC(=S)NNC(=O)c1ccccc1[N+](=O)[O-])c1ccc(Br)cc1	12-LOX inh 3.5µM
COc1ccc(C(=O)CNc2cccc(F)c2)cc1	KCNH2 3.1 block -91, 12-LOX inh inconclusive, A-T KAP1 phos inconclusive
O=C(Sc1nnc(-c2ccccc2)o1)N1c2ccccc2Sc2ccccc21	12-LOX inh 10µM
O=c1c2cn[nH]c2nc(SCc2c(F)cccc2F)n1-c1ccc(Cl)cc1	KCNH2 WT inh -230, 12-LOX inh inconclusive
COc1ccc(OCC(=O)NC(=S)NNC(=O)COc2ccc(Br)cc2Cl)cc1	12-LOX inh 14µM
O=C(Nc1ccnn1C1CCN(CCCc2ccccc2)CC1)c1cccc(F)c1	KCNH2 3.1 block -104, KCNH2 WT inh -89
S=C(NCCNC(=S)Nc1ccccc1)Nc1ccccc1	12-LOX inh inconclusive
FC(F)Oc1ccc(NC(=S)NNc2ccnc3cc(Cl)ccc23)cc1	KCNH2 3.1 block -81, KCNH2 WT inh inconclusive, 12-LOX inh inconclusive
CCOc1ccccc1-c1noc(CSc2nnc(C)n2-c2cccc(C)c2)n1	none (no result: KCNH2 3.1 block, KCNH2 WT inh, A-T KAP1 phos)
COc1cc(OC)cc(C(=O)N2CCC3(CC2)NC(=O)N(c2cccc(Cl)c2)N3)c1	12-LOX inh 1.3µM (no result: KCNH2 3.1 block, KCNH2 WT inh, A-T KAP1 phos)
c1ccc2[nH]c(CCCn3ccnc3-c3cc4n(n3)CCCNC4)nc2c1	none (no result: KCNH2 3.1 block, KCNH2 WT inh, A-T KAP1 phos)
Clc1cccc(N/N=C/c2ccc(N3CCOCC3)cc2)c1	12-LOX inh inconclusive
Cc1[nH]c2ccccc2c1C1N=C(N)Nc2nc3ccccc3n21 (stereo unspecified)	none (no result: KCNH2 3.1 block, KCNH2 WT inh, A-T KAP1 phos)
Cc1ccc(OCc2nnc(NC(=O)NCCc3cnc[nH]3)s2)cc1	none (no result: KCNH2 3.1 block, KCNH2 WT inh, A-T KAP1 phos)
COCCn1c(C)cc(C(=O)NCC(=O)N2CCCCCNC(=O)CC2c2ccccc2)c1C (stereo unspecified)	none (no result: KCNH2 3.1 block, KCNH2 WT inh, A-T KAP1 phos)
Cc1ccc(CN2CCN(C(=O)c3cccc4ccccc34)CC2)cc1	12-LOX inh 1.3µM
CN1CC(=O)N(C2CCNCC2)Cc2c1ncnc2N(C)Cc1ccc(F)cc1	12-LOX inh 8.9µM (no result: KCNH2 3.1 block, KCNH2 WT inh, A-T KAP1 phos)
Cc1cc(C(C#N)c2ccc(Cl)cc2)c(Cl)cc1NC(=O)CCCc1ccccc1 (stereo unspecified)	none (no result: KCNH2 3.1 block, KCNH2 WT inh, A-T KAP1 phos)
COc1cc(OC)cc(C(=O)N2CCC3(CC2)NC(=O)N(c2cccc(F)c2)N3)c1	12-LOX inh 2.8µM (no result: KCNH2 3.1 block, KCNH2 WT inh, A-T KAP1 phos)
OC12CC3CC(C1)CC(NCc1ccc(-c4ccccc4)cc1)(C3)C2	none (no result: KCNH2 3.1 block, KCNH2 WT inh, A-T KAP1 phos)
Cn1c(Sc2nc3ccccc3n2C)nc2ccccc21	12-LOX inh inconclusive, A-T KAP1 phos 20µM
CN(Cc1noc2c1CCCC2)C(=O)Cn1cccc(C(F)(F)F)c1=O	none (no result: KCNH2 3.1 block, KCNH2 WT inh, A-T KAP1 phos)
Cc1cccc(C(=O)NC23CC4CC(CC(C4)C2)C3)c1	none (no result: KCNH2 3.1 block, KCNH2 WT inh, A-T KAP1 phos)
CCOc1cccc2cc(C(=O)NCc3ccc(C)cc3)c(=N)oc12	KCNH2 3.1 block -208
O=c1[nH]c2ccc(-c3csc(NC4CCCC4)n3)cc2[nH]1	12-LOX inh 35µM (no result: KCNH2 3.1 block, KCNH2 WT inh, A-T KAP1 phos)
COc1cccc(CN(C)C(=O)c2cccc(S(=O)(=O)N3CCN(c4ccc(F)cc4)CC3)c2)c1OC	KCNH2 3.1 block -159
O=C(COc1ccc([N+](=O)[O-])cc1)NNC(=S)NC(=O)c1ccc(Br)cc1	12-LOX inh 40µM
CN(Cc1ccc(C(=O)NCC(F)(F)F)cc1)C(=O)c1cccc(Cl)c1	none (no result: KCNH2 3.1 block, KCNH2 WT inh, A-T KAP1 phos)
O=c1[nH]c2ccc(-c3csc(NC4CC4)n3)cc2[nH]1	12-LOX inh 18µM (no result: KCNH2 3.1 block, KCNH2 WT inh, A-T KAP1 phos)
O=C1C(=Cc2ccco2)CCCC1=Cc1ccco1	12-LOX inh 25µM (no result: A-T KAP1 phos)
